± gives the standard deviation of the averaged measurements.
Legend:
DLD1 [1] = experiment: cell viability (CellTiter-Glo) relative to plate median (fraction of plate median); higher = more viable cells; details: 5 µM; treatment time 24 h; reporter: 7TFP
In short: (§1)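 Normalisation used webcellHTS2 in additive mode without log transformation, scaling each well's luminescence to the plate median. The luminescence was firefly luciferase or CellTiterGlo, read on a Tecan F500 from parallel plates of colorectal cancer cells stably transduced with lentiviral TCF/Wnt firefly luciferase reporters. Those cells had been given library compounds at a final 5 µM for 24 h, and two independent replicates were averaged.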

HCT116 = experiment: as above; details: 5 µM; treatment time 24 h; reporter: TCF4/Wnt
In short: as §1

SW480 [2] = experiment: as above; details: 5 µM; treatment time 24 h; reporter: 7TFP
In short: as §1

DLD1 [3] = experiment: TCF/Wnt firefly luciferase reporter signal relative to plate median (fraction of plate median); higher = higher Wnt reporter signal; details: 5 µM; treatment time 24 h; reporter: 7TFP
In short: as §1

SW480 [4] = experiment: as above; details: 5 µM; treatment time 24 h; reporter: 7TFP
In short: as §1

Row | Compound | cell viability (DLD1 [1]) | cell viability (HCT116) | cell viability (SW480 [2]) | TCF/Wnt firefly luciferase reporter signal (DLD1 [3]) | TCF/Wnt firefly luciferase reporter signal (SW480 [4])
1 | C=C1c2cccc(O)c2C(=O)C2=C(O)[C@]3(O)C(=O)C(C(N)=O)=C(O)[C@@H](N(C)C)[C@@H]3[C@@H](O)[C@H]12 | 0.968 ± 0.0014 | 0.928 ± 0.13 | 0.969 ± 0.073 | 1.06 ± 0.26 | 1.11 ± 0.064
2 | O=c1c(-c2ccc(O)cc2)coc2cc(O)ccc12 [Daidzein (Biofocus)] | 1.02 ± 0.03 | 1.16 ± 0.11 | 1.05 ± 0.057 | 1.11 ± 0.11 | 0.976 ± 0.091
3 | O=c1ccc2ccc(O)cc2o1 | 0.995 ± 0.036 | 0.972 ± 0.014 | 1.03 ± 0.028 | 0.936 ± 0.13 | 0.935 ± 0.042
4 | COc1cc2c3cc1Oc1cc(ccc1O)C[C@@H]1c4c(cc(OC)c(O)c4Oc4ccc(cc4)C[C@@H]3N(C)CC2)CC[N+]1(C)C | 0.992 ± 0.012 | 1.01 ± 0.1 | 1.01 ± 0.045 | 0.977 ± 0.089 | 1.07 ± 0.05
5 | Cc1cc(O)c2c(c1O)C(=O)c1c(O)cc(C)c(O)c1C2=O | 0.979 ± 0.019 | 0.968 ± 0.1 | 0.986 ± 0.063 | 0.964 ± 0.039 | 1.01 ± 0.014
6 | COc1cccc2c1C(=O)c1c(O)c3c(c(O)c1C2=O)C[C@@](O)(C(C)=O)C[C@@H]3O[C@H]1C[C@H](NC=O)[C@H](O)[C@H](C)O1 [Baumycin C1] | 0.9535 ± 0.0021 | 0.838 ± 0.081 | 0.9955 ± 0.0035 | 0.955 ± 0.042 | 1.05 ± 0.057
7 | CC1(C)S[C@@H]2[C@H](NC(=O)[C@H](C(=O)O)c3ccsc3)C(=O)N2[C@H]1C(=O)O | 1.09 ± 0.092 | 1.045 ± 0.0071 | 1.03 ± 0.052 | 0.871 ± 0.069 | 1.075 ± 0.0071
8 | C=C[C@H]1CN2CC[C@H]1C[C@H]2[C@H](O)c1ccnc2ccc(OC)cc12 | 1.11 ± 0.035 | 1.06 ± 0.021 | 1.07 ± 0.092 | 1.205 ± 0.0071 | 0.983 ± 0.11
9 | O=C(O[C@@H]1Cc2c(O)cc(O)cc2O[C@@H]1c1ccc(O)c(O)c1)c1cc(O)c(O)c(O)c1 | 0.946 ± 0.061 | 0.805 ± 0.24 | 1.04 ± 0.1 | 1.03 ± 0.11 | 1.08 ± 0.021
10 | COc1ccc2cc(CCC(C)=O)ccc2c1 | 0.968 ± 0.074 | 0.905 ± 0.09 | 0.925 ± 0.0085 | 1.24 ± 0.27 | 1.25 ± 0.035
11 | O=C(O)c1ccc(S(=O)(=O)N(Cl)Cl)cc1 | 0.936 ± 0.027 | 1 ± 0.028 | 0.8755 ± 0.0078 | 0.937 ± 0.052 | 0.876 ± 0.03
12 | CC(=O)c1ccc[nH]1 | 0.992 ± 0.04 | 1.03 ± 0.048 | 1.025 ± 0.0071 | 0.87 ± 0.23 | 0.798 ± 0.14
13 | CS(=O)(=O)CCCCN=C=S | 0.722 ± 0.18 | 0.8885 ± 0.00071 | 0.83 ± 0.03 | 0.83 ± 0.067 | 0.867 ± 0.12
14 | Cn1c(=O)c2c(ncn2CC(O)CO)n(C)c1=O (stereo not given) | 0.916 ± 0.016 | 0.996 ± 0.049 | 0.989 ± 0.03 | 1.09 ± 0.14 | 1.09 ± 0.05
15 | CC(=O)OC1CCC2(O)CC1(C)CCC1C2CC1(C)C (stereo not given) | 1.03 ± 0.014 | 1.06 ± 0.05 | 1.05 | 0.9135 ± 0.0064 | 0.933 ± 0.057
16 | COc1ccccc1OCC(O)CO (stereo not given) | 0.953 ± 0.015 | 1.08 ± 0.05 | 1.03 ± 0.052 | 1.09 ± 0.028 | 1.01 ± 0.095
17 | CC(C)COCC(CN(Cc1ccccc1)c1ccccc1)N1CCCC1 (stereo not given) | 1.06 ± 0.088 | 1 ± 0.064 | 1.02 ± 0.06 | 0.901 ± 0.084 | 0.937 ± 0.085
18 | CC(CN(C)C)CN1c2ccccc2Sc2ccccc21 (stereo not given) | 1 ± 0.12 | 1.02 ± 0.065 | 1.06 ± 0.057 | 0.997 ± 0.15 | 1.08 ± 0.071

Row | Compound | cell viability (DLD1 [1]) | cell viability (HCT116) | cell viability (SW480 [2]) | TCF/Wnt firefly luciferase reporter signal (DLD1 [3]) | TCF/Wnt firefly luciferase reporter signal (SW480 [4])
19 | CCCCC(=O)O[C@H]1CC[C@H]2[C@@H]3CCc4cc(O)ccc4[C@H]3CC[C@]12C | 1.07 ± 0.042 | 1.01 ± 0.052 | 1 ± 0.036 | 0.956 ± 0.25 | 1.04 ± 0.11
20 | COc1ccc(-c2oc3c(CC=C(C)C)c(O[C@@H]4O[C@H](CO)[C@@H](O)[C@H](O)[C@H]4O)cc(O)c3c(=O)c2O[C@@H]2O[C@@H](C)[C@H](O)[C@@H](O)[C@H]2O)cc1 | 1.03 ± 0.014 | 1.1 ± 0.085 | 0.957 ± 0.048 | 0.977 ± 0.1 | 0.974 ± 0.03
21 | CC(O)(P(=O)(O)O)P(=O)(O)O | 0.949 ± 0.073 | 0.943 ± 0.032 | 0.956 ± 0.037 | 1 ± 0.13 | 0.968 ± 0.06
22 | O=C1c2c(O)ccc(O)c2C(=O)c2c(NCCNCCO)ccc(NCCNCCO)c21 | 1.09 ± 0.078 | 0.635 ± 0.19 | 0.997 ± 0.018 | 0.936 ± 0.03 | 0.436 ± 0.04
23 | Cc1nnc(SCC2=C(C(=O)O)N3C(=O)[C@@H](NC(=O)Cn4cnnn4)[C@H]3SC2)s1 | 0.941 ± 0.035 | 0.941 ± 0.011 | 0.962 ± 0.044 | 0.942 ± 0.15 | 0.834 ± 0.16
24 | C[C@H]1O[C@@H](O[C@H]2[C@@H](O)C[C@H](O[C@H]3[C@@H](O)C[C@H](O[C@H]4CC[C@@]5(C)[C@H](CC[C@@H]6[C@@H]5CC[C@]5(C)[C@@H](C7=CC(=O)OC7)CC[C@]65O)C4)O[C@@H]3C)O[C@@H]2C)C[C@H](O)[C@@H]1O | 0.706 ± 0.19 | 0.33 ± 0.2 | 0.774 ± 0.052 | 0.157 ± 0.14 | 0.32 ± 0.11
25 | OC(CCN1CCCCC1)(c1ccccc1)c1ccccc1 | 0.982 ± 0.068 | 0.916 ± 0.051 | 1.02 ± 0.014 | 0.834 ± 0.2 | 0.878 ± 0.019
26 | COC(=O)C[C@H]1C(C)(C)[C@@H](O)[C@@H]2CC3=C4C=C(OC)O[C@@H](c5ccoc5)[C@]4(C)CCC3[C@@]1(C)C2=O (stereo partly drawn) [3-DEOXO-3beta-HYDROXYMEXICANOLIDE 16-ENOL ETHER] | 0.931 ± 0.11 | 0.91 ± 0.036 | 0.919 ± 0.018 | 0.946 ± 0.07 | 0.921 ± 0.064
27 | Nc1nc(=O)c2nc(CNc3ccc(C(=O)N[C@@H](CCC(=O)O)C(=O)O)cc3)cnc2[nH]1 | 1.07 ± 0.057 | 0.977 ± 0.075 | 1.03 ± 0.044 | 1.01 ± 0.098 | 1.05 ± 0.12
28 | CC(=O)NCCc1ccc(O)cc1 [N-(p-Hydroxyphenyl)ethylacetamide] | 1.02 ± 0.04 | 1.09 ± 0.057 | 1.06 ± 0.021 | 0.99 ± 0.099 | 1.14 ± 0.021
29 | COc1ccc(C(=O)/C=C/c2ccccc2)cc1 | 0.964 ± 0.0028 | 0.977 ± 0.0085 | 0.972 ± 0.069 | 0.936 ± 0.04 | 0.944 ± 0.15
30 | CC1(O)CC2C(CC1O)C2(C)C (stereo not given) | 0.946 ± 0.051 | 0.998 ± 0.06 | 0.953 ± 0.011 | 0.91 ± 0.12 | 0.848 ± 0.16
31 | C[C@H]1[C@@H](O)O[C@@H]2O[C@@]3(C)CC[C@H]4[C@H](C)CC[C@@H]1[C@@]24OO3 | 1.05 ± 0.09 | 0.746 ± 0.12 | 1.24 ± 0.05 | 0.761 ± 0.2 | 1.01 ± 0.052
32 | CC(=O)Nc1ccc(S(=O)(=O)c2ccc(NC(C)=O)cc2)cc1 | 0.966 ± 0.1 | 0.94 ± 0.012 | 0.931 ± 0.012 | 1.09 ± 0.035 | 1.05 ± 0.042
33 | COc1c(O)cc2c(-c3ccccc3)cc(=O)oc2c1OC | 0.989 ± 0.016 | 1.03 ± 0.028 | 0.977 ± 0.061 | 1.03 | 0.977 ± 0.033
34 | CCC(=O)O[C@H]1CC[C@H]2[C@@H]3CCc4cc(O)ccc4[C@H]3CC[C@]12C | 1.01 ± 0.023 | 1 ± 0.16 | 1.02 ± 0.014 | 0.888 ± 0.11 | 0.994 ± 0.052
35 | CCOC(=O)c1ccc(O)cc1 | 0.925 ± 0.019 | 0.89 ± 0.056 | 1.004 ± 0.0078 | 1.01 | 0.998 ± 0.059
36 | CCCc1nc2c(C)cc(-c3nc4ccccc4n3C)cc2n1Cc1ccc(-c2ccccc2C(=O)O)cc1 | 0.975 ± 0.12 | 0.992 ± 0.054 | 1.01 ± 0.021 | 0.98 ± 0.028 | 1 ± 0.021

— the supplement of paper PMC6522484
